Data: the supplement of paper PMC12669032
Unmarked numbers belong to inactive results.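 The calls were made as follows: active = AUC reduced over 20% with Padj below 0.05 in at least 2 of 3 replicates; inactive = otherwise.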

system: Roseburia intestinalis; assay: growth AUC relative to DMSO control (median of replicates) (fraction); higher = more growth (less inhibition), active = hit call of the paper; conditions: 20 µM; 24 h
In short: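 Three biological replicates, each grown on a separate day, were combined as a median for every value. In each, a gut bacterial monoculture in mGAM started at OD600 0.05 and grew anaerobically at 37 °C with 20 µM compound (1% DMSO), with OD600 read hourly over 24 h. Area under the growth curve was normalised against the plate median of solvent-only wells, or against row and column medians on the industrial chemical plate, after the minimum OD was set to 0.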

SMILES | growth AUC
O=C(O)CNC(=O)c1cnccc1C(F)(F)F | 1.03
CN(C)C(=O)Nc1ccc(Cl)c(Cl)c1 | 1.03
COC(=O)COc1ccc(Cl)cc1C | 0.975
COc1c(Cl)ccc(Cl)c1C(=O)O | 0.976
Cc1nn(C)c(F)c1C(=O)Nc1ccccc1C(C)CC(C)C (centres undefined) | 0.963
Cc1nn(C)c(Oc2ccccc2)c1/C=N/OCc1ccc(C(=O)OC(C)(C)C)cc1 | 0.924
CC(C)OC(=O)N[C@H](C(=O)N[C@H](C)c1nc2ccc(F)cc2s1)C(C)C | 0.975
CC(C)c1cccc2c(=O)c3ccccc3sc12 | 1.02
Cl.NCCO/C=C/[C@H](N)C(=O)O | 0.975
CCNc1nc(N)[nH]c(=O)n1 | 1.06
COC1CCC2(CC1)NC(=O)C(c1cc(C)ccc1C)=C2OC1OC(CO)C(O)C(O)C1O (centres undefined) | 1
CCCCCCCCCCCC[N+](C)(C)Cc1ccc(CC)cc1.[Cl-] | 0.0285 (active)
CCOC(=O)CSc1nc(C(C)(C)C)nn1C(=O)N(C)C | 0.913
c1ccc2c(c1)ccc1ccccc12 | 0.993
CSC(=O)c1cccc2nnsc12 | 0.953
CC(C)OC(=O)c1cc(C(=O)OC(C)C)cc([N+](=O)[O-])c1 | 0.974
FC(F)(F)/N=C1\SC(=Nc2ccccc2)N(c2ccccc2)\C1=N\C(F)(F)F | 0.922
COc1ccc(Oc2ccc(NC(=O)N(C)C)cc2)cc1 | 0.99
C#CC(C)N(C)C(=O)Nc1ccc(Cl)cc1 (centres undefined) | 0.992
CCOC(=O)C1=NOC(c2ccccc2)(c2ccccc2)C1 | 1.01

SMILES | growth AUC
Br[C@@H]1CC[C@@H](Br)[C@@H](Br)CC[C@H](Br)[C@H](Br)CC[C@H]1Br | 1.43
c1cc2ccc3ccc4ccc5cccc6c(c1)c2c3c4c56 | 1.02
O=C(O)COc1ccc(Cl)c2cccnc12 | 0.963
COc1cc(OC)nc(NC(=O)NS(=O)(=O)c2c(-c3nnn(C)n3)cnn2C)n1 | 0.948
CON(C(=O)c1cc(C)oc1C)C1CCCCC1 | 1.09
CN(C)C(=O)Nc1ccccc1 | 0.983
CCOC(=O)C(C)Oc1ccc(Oc2cnc3cc(Cl)ccc3n2)cc1 (centres undefined) | 1.02
CC(C)N(C(=O)CS(=O)CC(=O)O)c1ccc(F)cc1 (centres undefined) | 1.03
Nc1ccc(S(=O)(=O)Nc2cnc3ccccc3n2)cc1 | 0.991
CC(C)(NC(=O)NCc1ccccc1Cl)c1ccccc1 | 1.09
O=C(O)Cc1c[nH]c2ccccc12 | 1.1
CCCCOCN(C(=O)CS(=O)(=O)[O-])c1c(CC)cccc1CC.[Na+] | 0.935
O.O.O=[N+]([O-])c1ccc([O-])cc1.[Na+] | 0.999
COc1cc(OC)nc(NC(=O)NS(=O)(=O)c2c(Cl)nc3ccccn23)n1 | 1
CC(=O)CC(c1ccccc1)c1c(O)c2ccccc2oc1=O (centres undefined) | 0.952
CCOC(N)=O | 1.05
Nc1cc(Cl)nc(C(=O)O)c1Cl | 1.01
COC(=O)C(C)Oc1cc(Cl)c(Cl)cc1Cl (centres undefined) | 1.01
C=CCOC(Cn1ccnc1)c1ccc(Cl)cc1Cl (centres undefined) | 0.767 (active)
